Compound activity as filed in PubChem.
Shown are actives, neighbours in structure and some others; about 2.4% of the full set was active somewhere.
ANO1 activ: activates or potentiates the mouse TMEM16A chloride channel. Q8BHY3. HEK293 TMEM16A/YFP-H148Q/I152L, iodide quench fluorescence; stronger effect = lower value. B-score at 10 µM. hit rate 0.3% among 340,000. AID 623877;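 active = fluorescence-ratio B-score plate-corrected deviation score at least 3 library SD below zero, with starting fluorescence score within 5 deviations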;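 also: channel opened by trigger with iodide after compound preincubation; score built on the fluorescence ratio of max minus min over baseline; more negative score means more quench and so TMEM16A activation or potentiation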
CHT allo act: human CHT allosteric activation | Q9GZV3 | CHT-expressing cells, membrane potential dye, choline EC20; stronger effect = higher value; LV-AA mutant CHT in HEK293 cells | B-score at 10 µM | hit rate 0.49% among 310,000 | AID 488977;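 active = initial fluorescence not abnormally high and integrated response B-score, plate-corrected, over 3 SD above library mean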
Target sequence (Q9GZV3 whole entry, looked up): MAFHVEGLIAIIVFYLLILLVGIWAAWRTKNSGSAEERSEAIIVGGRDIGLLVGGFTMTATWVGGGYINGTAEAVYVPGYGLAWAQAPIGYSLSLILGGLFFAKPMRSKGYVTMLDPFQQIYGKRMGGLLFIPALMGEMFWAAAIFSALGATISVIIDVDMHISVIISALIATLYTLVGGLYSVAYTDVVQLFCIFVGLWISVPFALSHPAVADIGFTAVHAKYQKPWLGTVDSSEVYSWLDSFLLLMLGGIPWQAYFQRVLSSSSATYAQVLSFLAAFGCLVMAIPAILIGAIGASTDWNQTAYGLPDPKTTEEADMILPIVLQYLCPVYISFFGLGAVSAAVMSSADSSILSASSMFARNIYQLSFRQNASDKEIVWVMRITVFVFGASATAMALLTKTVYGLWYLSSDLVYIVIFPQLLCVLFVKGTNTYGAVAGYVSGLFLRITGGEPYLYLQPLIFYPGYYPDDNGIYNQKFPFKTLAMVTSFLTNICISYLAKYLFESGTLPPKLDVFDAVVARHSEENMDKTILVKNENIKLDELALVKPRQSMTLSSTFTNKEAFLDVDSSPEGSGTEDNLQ
CHT block: inhibitors of human choline transporter CHT; Q9GZV3; CHT-expressing cells, membrane potential dye, choline response; stronger effect = lower value; B-score at 10 µM; hit rate 0.86% among 310,000; AID 488975;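 active = B-score over 3 SD under the library average, and starting fluorescence ratio not unusually high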;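 also: choline stimulus applied at its EC90 after an EC20 pre-addition; B-score computed on integrated fluorescence ratio after choline addition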
ANO1 block: inhibitors of mouse TMEM16A calcium-activated chloride channel. hit rate 1.2% among 310,000. normalized B-score (activity score, 25-100; higher = stronger inhibition) at 10 µM. Q8BHY3. HEK293 TMEM16A/YFP iodide influx fluorescence, ionomycin;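 active = ratio plate-corrected score three or more library SD toward inhibition, starting fluorescence score within five deviations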;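 also: score derived from kinetic fluorescence span divided by baseline fluorescence per well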
CHT act confirm: human CHT activation, confirmatory screen; shares compounds with CHT allo act; CHT-expressing cells, membrane potential dye fluorescence (FDSS); % of choline EC20–EC90 response window; HEK293 expressing CHT LV-AA mutant; choline added at its EC20; activation, % at 10 µM; hit rate 91% among 2,500;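 active = primary screen active, with duplicate mean activation above negative control mean plus 3 SD, cut at about 11% in these data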
HEK293 MP dye: CHT activator counter-screen hit in parental HEK293 cells | shares compounds with CHT allo act | membrane potential dye fluorescence (FDSS); measured after EC20 choline addition | ratio readout change at 10 µM, hits read low | hit rate 62% among 2,500;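 active = duplicate-averaged ratio beyond 3 SD from buffer wells, up or down, though filed actives are nearly all decreases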
TMEM16A reconf: TMEM16A (mouse) chloride channel inhibition, re-confirmation; hit rate 39% among 2,300; shares compounds with ANO1 block; HEK293 TMEM16A/YFP-H148Q, iodide quench fluorescence; ionomycin added to raise cell calcium; inhibition, % at 10 µM;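 active = mean duplicate percent inhibition, scaled so buffer wells are 0 and the reference blocker 100, over three buffer SD above buffer mean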
TMEM16A Ca cntr: alters calcium mobilization in TMEM16A HEK293 cells, counter-screen; calcium response (% of ionomycin), % at 10 µM; hit rate 2% among 2,300; TMEM16A/YFP HEK293, Fluo4 calcium mobilization; shares compounds with ANO1 block;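 active = duplicate-averaged calcium signal over 20% of the ionomycin maximum, relative to buffer baseline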;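 also: each well's signal is peak minus trough fluorescence divided by its pre-addition baseline; 0% = buffer wells and 100% = ionomycin wells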
YFP-HEK293 quench: acts in parental YFP-HEK293 cells lacking TMEM16A, counter-screen. shares compounds with ANO1 block. iodide YFP quench, ionomycin. YFP ratio F(max-min)/F0 at 10 µM. 2,300 tested, under 10 active;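 active = yellow fluorescent protein signal ratio exceeding the buffer control mean by over 5 SD of those controls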;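 also: ratio is mean of duplicate wells from kinetic YFP trace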
ClC-1 rat inh: selectivity of TMEM16A inhibitors: inhibition of rat ClC-1 chloride channel; shares compounds with ANO1 block; CHO ClC-1-YFP, iodide influx fluorescence quench; iodide control reads 0, buffer control 100; ratio percent, % at 10 µM; 2,300 tested, under 10 active;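 active = duplicate-mean ratio percent above the mean of iodide-only control wells, which defines zero, plus 5 of their SD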;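 also: higher percent means stronger block of ClC-1 iodide influx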
* = called active by the depositor; i = inactive; nt = no result given.

SMILES	ANO1 activ	CHT allo act	CHT block	ANO1 block	CHT act confirm	HEK293 MP dye	others
Cc1ccc(-c2cc(-c3ccccc3)cc(-c3ccccc3)[n+]2-c2ccccc2C(=O)O)cc1	i	i	i	i	nt	nt
CC(=O)OC1CC2(O)C3CCC4CC(O)CCC4(C)C3CCC2(C)C1C1=CC(=O)OC1 (stereo not drawn)	i	nt	nt	nt	nt	nt
O=[N+]([O-])c1ccc(-[n+]2c(-c3ccccc3)cc(-c3ccccc3)cc2-c2ccccc2)cc1	i	i	i	i	66*	-28*
CCOC(=O)c1ccc(-[n+]2c(-c3ccccc3)cc(-c3ccccc3)cc2-c2ccccc2)cc1	-14*	7.7*	i	i	63*	i
Cc1cc(C)nc(/N=C(\N)c2c(O)[nH]c(=O)[nH]c2=O)n1	i	i	i	i	nt	nt
C[n+]1c(-c2ccccc2)cc(-c2ccc(O)cc2)cc1-c1ccccc1	i	7*	i	i	55*	-58*
O=C1Nc2ccccc2/C1=C/c1cnc[nH]1	i	i	i	i	45*	-30*
CCOC(=O)C(O)(c1ccc(NC(=S)NC(=O)c2ccc(Cl)cc2Cl)c(C)c1)C(F)(F)F (stereo not drawn)	i	i	i	25*	nt	nt	TMEM16A reconf=54%*;TMEM16A Ca cntr=i;YFP-HEK293 quench=-0.82;ClC-1 rat inh=-6
NC(N)=Nc1ccc2[nH]c3c(c2c1)C[C@@]1(O)[C@H]2Cc4ccc(O)c5c4[C@@]1(CCN2CC1CC1)[C@H]3O5	i	8.3*	i	i	12*	-33*
O=C(COc1ccccc1)N1CCN(Cc2c[nH]c3ccccc23)CC1	i	i	i	i	nt	nt
Cc1ccc(C2=NN(CCC(=O)N3CCC4(CC3)OCCO4)C(=O)CC2)cc1	i	i	i	i	nt	nt
CN1C2CCC1CC(OC(=O)c1ccc(Cl)cc1)(C(=O)O)C2 (stereo not drawn)	i	i	i	i	nt	nt
Cn1nc(-c2ccc(OCC(=O)N3CCN(Cc4ccccc4)CC3)cc2)c2ccccc2c1=O	i	i	i	100*	nt	nt	TMEM16A reconf=20%*;TMEM16A Ca cntr=i;YFP-HEK293 quench=-0.96;ClC-1 rat inh=-14
c1ccc(CCN2CCC(N3CCN(c4ccccc4)CC3)CC2)cc1	i	i	i	25*	nt	nt	TMEM16A reconf=i;TMEM16A Ca cntr=i;YFP-HEK293 quench=-1.4;ClC-1 rat inh=2
CCOP(=S)(OCC)Oc1cc(C)nc(C(C)C)n1	i	nt	nt	nt	nt	nt
Cc1cc(-c2ccccc2)cc(C)[n+]1Cc1ccccc1	i	7.4*	i	i	12*	-29*
O=C1c2ccccc2C2(c3ccc(Cl)cc3)NCCN12 (stereo not drawn)	i	i	i	i	nt	nt
CN1CCN(c2c(C#N)c(C(F)(F)F)nn2C)CC1	i	i	i	i	nt	nt
CN1CCN(c2ncnc3c2cnn3C)CC1	i	i	i	i	52*	-59*
CCOC(=O)C1=C(N)OC2=C(C(=O)CCC2)[C@]12C(=O)N(CC(N)=O)c1ccccc12	i	i	i	i	nt	nt
CCOC(=O)C1(CCc2ccccc2)CCN(Cc2ccc3c(c2)OCCO3)CC1	i	i	i	25*	nt	nt	TMEM16A reconf=i;TMEM16A Ca cntr=i;YFP-HEK293 quench=-1.1;ClC-1 rat inh=-8
CS(=O)(=O)N1CCN(C(=N)N[N+](=O)[O-])CC1	i	i	i	i	nt	nt
CCN1C(=O)NC(=O)/C(=C/c2cc(C)n(-c3sc(C)c(C)c3C#N)c2C)C1=O	i	i	i	i	nt	nt
CN1CCN(C(=O)OC2c3nccnc3C(=O)N2c2ccc(Cl)cn2)CC1 (stereo not drawn)	nt	9.8*	i	i	68*	-60*
OCC[N+]12CCC(CC1)C(C(O)(c1ccccc1)c1ccccc1)C2 (stereo not drawn)	i	i	i	i	nt	nt
SMILES	ANO1 activ	CHT allo act	CHT block	ANO1 block	CHT act confirm	HEK293 MP dye	others
CCCc1nc2ccc(Br)cc2c(=O)n1-c1ccc([N+](=O)[O-])c(C(F)(F)F)c1	i	i	i	100*	2	i
CC1(C)C(=O)CCC2C1=CCC1C2CCC2(C)C(O)CCC12 (stereo not drawn)	i	nt	nt	nt	nt	nt
Cc1ccc(N(C)C(=O)Oc2ccc(C(=O)c3ccc(Cl)cc3)cc2)cc1	i	i	i	25*	nt	nt	TMEM16A reconf=i;TMEM16A Ca cntr=i;YFP-HEK293 quench=-1.1;ClC-1 rat inh=-4
CC(C)CCOP(N)(=O)Oc1ccccc1Cl (stereo not drawn)	i	i	i	i	nt	nt
Clc1ccc(OCC#CCN2CCCC2)cc1	i	i	i	i	nt	nt
C[C@]12CCC3C(CC[C@H]4C[C@@H](O)[C@H](O)C[C@]34C)C1CC[C@@H]2O (stereo partly drawn)	i	nt	nt	nt	nt	nt
Cc1cc(C)n(-c2ccc(NN=C(C#N)C#N)cc2)n1	i	i	i	i	nt	nt
Cc1ccc(-c2cc(-c3ccc(C)cc3)[n+](-c3ccc(C(=O)[O-])cc3)c(-c3ccc(C)cc3)c2)cc1	i	9.7*	i	i	12*	-35*
CC1(C(O)(C#CCN2CCCCC2)c2ccccc2)CCCC1 (stereo not drawn)	i	i	i	i	nt	nt
O=C(C[N+]12CCC(CC1)C(C(O)(c1ccccc1)c1ccccc1)C2)c1ccc(Br)cc1 (stereo not drawn)	i	i	i	i	30*	-22*
CC[n+]1c(/C=C/C=C/c2ccc(N(C)C)cc2)sc2ccccc21	i	i	i	25*	nt	nt	TMEM16A reconf=40%*;TMEM16A Ca cntr=i;YFP-HEK293 quench=-0.93;ClC-1 rat inh=-1
CN1CCN(c2ccc([N+](=O)[O-])c(NCC3CCCO3)c2)CC1 (stereo not drawn)	i	6.3*	i	i	52*	-51*
Cc1c(Br)c(=O)oc2cc(OCC(=O)N3C[C@H]4C[C@@H](C3)c3cccc(=O)n3C4)ccc12	i	i	i	i	nt	nt
NCCNc1ccc([N+](=O)[O-])c2cccnc12	i	6.6*	i	i	32*	-72*
COC(=O)C1=C(c2cccc(OC)c2OC)C[C@@H]2CC[C@H]1N2C(=O)NCCS(C)=O (stereo partly drawn)	i	i	i	100*	nt	nt	TMEM16A reconf=i;TMEM16A Ca cntr=i;YFP-HEK293 quench=-1;ClC-1 rat inh=-10
CCSC1=NN1c1cc(C)nc(N)n1	i	i	i	i	nt	nt
Cc1cc(=O)oc2cc(OCC(=O)N3C[C@H]4C[C@@H](C3)c3cccc(=O)n3C4)c(Cl)cc12	i	i	i	i	nt	nt
